About 14,000 (4.5%) of roughly 310,000 compounds showed an effect of 50% or more. The effect is printed as a negative number. Only a selection was taken, and strong results are over-represented in it overall.
molecular target: human ether-à-go-go-related gene (hERG) potassium channel (human, UniProt Q12809); test: primary screen, population patch clamp on CHO cells stably expressing hERG; higher = less effect of the substance
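Also: peak tail current of the secondary pulse compared with the same well before compound.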

Sequence of human ether-à-go-go-related gene (hERG) potassium channel (Q12809 whole entry, looked up): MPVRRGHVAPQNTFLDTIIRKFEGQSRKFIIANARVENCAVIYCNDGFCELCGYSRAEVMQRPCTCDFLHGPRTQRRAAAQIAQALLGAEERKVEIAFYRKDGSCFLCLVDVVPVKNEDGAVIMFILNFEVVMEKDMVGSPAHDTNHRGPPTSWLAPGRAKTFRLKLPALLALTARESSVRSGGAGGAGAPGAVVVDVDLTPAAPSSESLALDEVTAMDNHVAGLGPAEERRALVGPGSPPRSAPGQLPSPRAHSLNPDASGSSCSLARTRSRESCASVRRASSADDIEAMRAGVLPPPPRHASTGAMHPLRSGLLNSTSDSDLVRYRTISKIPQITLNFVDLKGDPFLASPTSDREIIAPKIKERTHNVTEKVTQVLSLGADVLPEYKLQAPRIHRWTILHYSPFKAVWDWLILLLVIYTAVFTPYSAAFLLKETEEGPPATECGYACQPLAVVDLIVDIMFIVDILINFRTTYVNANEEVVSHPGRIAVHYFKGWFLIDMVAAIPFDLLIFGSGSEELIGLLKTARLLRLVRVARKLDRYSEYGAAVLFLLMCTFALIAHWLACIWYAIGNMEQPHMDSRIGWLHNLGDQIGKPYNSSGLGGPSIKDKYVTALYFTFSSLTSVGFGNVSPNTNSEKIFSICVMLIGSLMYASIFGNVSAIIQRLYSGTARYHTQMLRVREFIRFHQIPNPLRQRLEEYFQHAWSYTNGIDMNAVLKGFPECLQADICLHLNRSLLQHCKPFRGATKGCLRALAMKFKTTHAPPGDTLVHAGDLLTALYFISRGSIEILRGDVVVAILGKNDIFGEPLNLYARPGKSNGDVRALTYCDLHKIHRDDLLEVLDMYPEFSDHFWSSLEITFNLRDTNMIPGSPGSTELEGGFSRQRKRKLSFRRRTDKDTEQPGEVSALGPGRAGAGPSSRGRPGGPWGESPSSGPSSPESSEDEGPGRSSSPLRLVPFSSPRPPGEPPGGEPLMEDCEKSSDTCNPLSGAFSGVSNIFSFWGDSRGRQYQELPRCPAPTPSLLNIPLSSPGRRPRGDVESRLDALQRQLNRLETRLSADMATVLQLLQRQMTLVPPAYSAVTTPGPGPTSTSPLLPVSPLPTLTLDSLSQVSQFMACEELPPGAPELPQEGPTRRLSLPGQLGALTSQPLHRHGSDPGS

Row | SMILES | hERG current change (%, negative = inhibition) at 10uM
1 | Cc1cc(C)cc(Nc2cc(C)nc3nc(C)nn23)c1 | -14.7%
2 | CC(=O)c1cccc(CN2CCN(Cc3ccc(C)cc3)C(CCO)C2)c1 (stereo not shown) | -69%
3 | CCOC(=O)C1(Cc2cccc(F)c2)CCN(Cc2cnn(CC)c2)CC1 | -32.2%
4 | Cc1ccc(Cl)cc1N1CCN(Cc2nnnn2C2CCCCC2)CC1 | 7.78%
5 | COc1ccc(-c2[nH]c(-c3ccc(F)cc3)nc2SCC(=O)NCc2ccco2)cc1OC | 18.8%
6 | Clc1ccc2c(N3CCNCC3)ccnc2c1 | -41.9%
7 | C=CCn1c(C)nnc1SCC(=O)Nc1nccs1 | 16.6%
8 | COc1cc2nc(N(CCN(C)C)C(=O)c3ccc4ccccc4c3)sc2cc1OC.Cl | -40.8%
9 | CC#CC(=O)N1CCC(CCC(=O)N(C)Cc2ccccc2)CC1 | -7.72%
10 | N#Cc1ccc(OCC(=O)NCCN2CCOCC2)cc1 | -11.7%
11 | Cc1cc(C)cc(NC(=O)CSc2nc3ccncc3[nH]2)c1 | 8.99%
12 | CCOc1ccc2nc(NCCNC(=O)C3CC3)c(C)cc2c1 | -63.7%
13 | Cc1ccc(N2C(=O)N(CC(=O)NC(c3ccccc3)c3ccccc3)C(=O)C2C)cc1 (stereo not shown) | -32.6%
14 | CC(=O)N1CCN(c2ccc(NC(=O)c3ccc([N+](=O)[O-])cc3Cl)cc2)CC1 | -8.49%
15 | C[C@@H](CSc1ccccc1)CN1CC[C@H](NC(=O)OCc2ccccc2)CCC1=O | -44.2%
16 | COCCn1nnnc1CN1CCN2CCCC2C1.Cl (stereo not shown) | 3.16%
17 | COc1ccc(S(=O)(=O)NCCOc2ccccc2)cc1F | 8.52%
18 | COc1ccc(OC)c(NC(=S)NCCC(c2ccccc2)c2ccccc2)c1 | 1.73%
19 | O=C(Nc1cc(Sc2ccccn2)cc([N+](=O)[O-])c1)c1ccc([N+](=O)[O-])cc1 | -6.06%
20 | Cc1ccc(C)c(-n2c(SCC(=O)NCC3CCCO3)nnc2-c2ccoc2C)c1 (stereo not shown) | 6.82%
21 | CC(=O)c1ccc(N2CCN(CC(O)c3ccccc3)CC2)cc1 (stereo not shown) | -11.6%
22 | O=C(O)CNC(=S)N(Cc1ccccc1F)C1CCCCC1 | 0.581%
23 | COc1ccc(C(CC(=O)Nc2ccc(F)cc2)c2ccccc2)cc1 (stereo not shown) | 9.13%
24 | CCN(CC)C(=O)c1ccc2c(c1[N+](=O)[O-])C(=O)c1ccccc1C2=O | 6.69%

Row | SMILES | hERG current change (%, negative = inhibition) at 10uM
25 | COc1cc2c3nnc(-c4ccc(F)cc4)c-3cn(Cc3ccc(C)cc3)c2cc1OC | 2.79%
26 | Cc1ccc(C(=O)c2cc([N+](=O)[O-])ccc2N2CCOCC2)cc1C | -17%
27 | COc1cccc(-c2cccc(NC(=O)C3CCN(CC4CCOC4)CC3)c2)c1 (stereo not shown) | -53.2%
28 | CCOc1ccc(NC(=S)NN2C(C)CCCC2C)cc1 (stereo not shown) | 6.62%
29 | COc1cc(C)c(Br)cc1S(=O)(=O)NCCCN1CCOCC1 | 9.66%
30 | COC(=O)C(C)Sc1nc2c(c(=O)[nH]c(=O)n2C)n1CCC(C)C (stereo not shown) | -24.6%
31 | Cc1cccc(C)c1C(=NCCN(C)C)c1ccccc1.Cl | -41.3%
32 | CCN(CC(=O)Nc1ccc(NC(C)=O)cc1)C(=O)c1oc2ccccc2c1C | -20.2%
33 | Cc1nnc(NC(=O)CSc2nnc(C)n2Cc2ccccc2)s1 | 17.7%
34 | CCN(CC)CCCNC(=O)C1CCN(c2ncnc3c2sc2cccc(F)c23)CC1 | -50.2%
35 | Cc1cc(C(=O)N/N=C/c2cc(Br)c(Br)o2)n[nH]1 | 16%
36 | CN(Cc1ccccc1)S(=O)(=O)c1ccc(NS(C)(=O)=O)cc1 | -55.5%
37 | CNC(=O)/C(C#N)=C/c1ccc(-c2ccccc2[N+](=O)[O-])o1 | 8.72%
38 | CCN(CC)CCNC(=O)c1ccc(CS(=O)(=O)c2ccccc2C)o1 | -24%
39 | Cc1ccc(C)c(N2CC(O)(c3cccs3)[N+]3=C2CCCC3)c1.[Br-] (stereo not shown) | -23%
40 | COc1ccc(OC)c(N2CC(O)(c3ccccc3)[N+]3=C2SCCC3)c1.[Br-] (stereo not shown) | -72.6%
41 | CCC1(O)CC(C(=O)OC)=NN1C(=O)c1ccccc1 (stereo not shown) | 7.94%
42 | C=CCn1c(COc2ccccc2F)nnc1SCC(=O)N1CC(=O)Nc2ccccc21 | -22.6%
43 | COc1cccc(-n2c(COc3ccccc3C)nnc2SCC(=O)O)c1 | 1.56%
44 | COc1ccc(CCC(=O)Nc2ccc3c(c2)OCO3)cc1 | 2.6%
45 | Cc1c(CC(=O)N2CCN(C(=O)C3COc4ccccc4O3)CC2)c(=O)oc2cc(O)c(Cl)cc12 (stereo not shown) | -52.4%
46 | COc1cccc(Cn2c(=S)[nH]c3ccc(N4CCOCC4)cc3c2=O)c1 | -8.19%
47 | Cn1c(=O)c2c(ncn2CC(=O)OCC(=O)NC2CCCc3ccccc32)n(C)c1=O (stereo not shown) | 2.36%
48 | O=C(Nc1nc2ccc(S(=O)(=O)N3CCCC3)cc2s1)c1ccco1 | 11.5%

Row | SMILES | hERG current change (%, negative = inhibition) at 10uM
49 | Cc1cc(=O)[nH]c(SCC(=O)N(CCC#N)c2ccccc2)c1C#N | 15.3%
50 | COc1ccc(/C(C)=N/NC(=O)Cc2ccc(Cl)cc2)cc1 | 14.6%
51 | COc1ccc(CCN(C(=O)c2cccc(F)c2)C2CC(=O)N(c3ccccc3)C2=O)cc1 (stereo not shown) | -38.5%
52 | CCC(=O)N1CCN(c2nnc(-c3ccccc3)c3ccccc23)CC1 | -13.5%
53 | O=C(NCc1ccccc1)C1CCN(S(=O)(=O)c2ccc(Cl)cc2)CC1 | 3.16%
54 | O=C(CCCN1C(=O)CSc2ncccc21)N1CCN(c2cccc(C(F)(F)F)c2)CC1 | -56.5%
55 | Clc1ccc(C(Cn2ccnc2)OCc2c(Cl)cccc2Cl)c(Cl)c1 (stereo not shown) | -32%
56 | CN(C)Cc1nc2ccccc2c(=O)n1Cc1nc(-c2cccc([N+](=O)[O-])c2)cs1 | -36.9%
57 | Cc1nc(N2CCC(C)CC2)c2oc3ccccc3c2n1 | 6.63%
58 | CC(C)(C)c1ccc(C(=O)NCc2cccnc2)cc1 | -2.42%
59 | COc1ccc(S(=O)(=O)N2CCOCC2)cc1NC(=O)CCc1nc2ccccc2c(=O)[nH]1 | 21.5%
60 | O=C(NCC(=O)N1CCC2(CC1)NCCc1[nH]cnc12)c1ccc2ccccc2c1 | 11.7%
61 | Cc1ccc(NC(=O)C(=O)NCCN2CCN(Cc3ccc([N+](=O)[O-])cc3)CC2)cc1 | -72.8%
62 | COc1ccc(NS(=O)(=O)c2cnc[nH]2)cc1 | 17.4%
63 | COc1ccc(CCNC(=O)c2ccc(-c3ccc([N+](=O)[O-])cc3Cl)o2)cc1 | 4.64%
64 | CC(C)C(=O)NCCc1nc2ccccc2n1CCCOc1ccc(Cl)cc1 | -41.7%
65 | CCNC(=S)N/N=C/c1c(Cl)cccc1Cl | 18.1%
66 | Cc1ccc(SC2=C(C(=O)O)CCCC2)cc1 | 4.25%
67 | COc1ccc(Nc2ncnc3ccc(C)cc23)cc1 | -3.17%
68 | Cc1nc2c(-c3ccccc3)c(C)nn2c(C)c1CCC(=O)NC(C)CCc1ccco1 (stereo not shown) | -66.6%
69 | CC(=O)Nc1ccc(NC2=CC(=O)c3ccccc3C2=O)cc1 | 11.6%
70 | COc1ccccc1C(=O)NCCC(=O)N(C)CC(=O)Nc1ccc(C)cc1 | 7.91%
71 | Cc1ccccc1-c1nc(CN2CCC(C(=O)NCC3CCCO3)CC2)c(C)o1 (stereo not shown) | -54.5%
72 | O=C(CN1C(=O)NC2(CCc3ccccc32)C1=O)NCC(=O)Nc1ccc(F)cc1 (stereo not shown) | 1.09%

Row | SMILES | hERG current change (%, negative = inhibition) at 10uM
73 | COc1ccc(C(CNS(=O)(=O)c2ccc(C)cc2)N2CCN(C)CC2)cc1 (stereo not shown) | -45.2%
74 | Cc1ccc(-n2nnnc2SCC(=O)Nc2ccccc2N2CCCCC2)cc1C | 14.3%
75 | O=C(CCN1C(=O)/C(=C/c2ccccc2F)SC1=S)NCCc1ccc(O)cc1 | 14.1%
76 | COc1ccc(/C=N\NC(=O)c2ccc(=O)[nH]n2)cc1O | 18.4%
77 | Br.O=C(CN1C2=NCCN2c2ccccc21)C12CC3CC(CC(C3)C1)C2 | -72.7%
78 | Clc1ccc(N2CCN(c3ncnc4c3oc3ccccc34)CC2)cc1 | 4.58%
79 | CCC1Oc2ccc(C)cc2N(CC(=O)NCCCN2CCN(Cc3ccccc3)CC2)C1=O (stereo not shown) | -53.9%
80 | CNC(=S)NC1CC2CCC(C1)N2Cc1ccccc1 (stereo not shown) | -16.5%
81 | COCC(C)n1c(C)cc(C(=O)COC(=O)/C=C/c2cccc(F)c2)c1C (stereo not shown) | -31.6%
82 | Cc1ccc(C(=O)N2CCN(c3ccc(NC(=O)c4cccnc4Cl)cc3)CC2)cc1 | -27.8%
83 | O=C(/C=C/c1nc2ccccc2s1)N1CCCCCC1 | -0.709%
84 | O=C(Nc1ccnn1C1CCN(Cc2cccnc2)CC1)c1ccccc1Cl | -37.1%
85 | Cc1csc(SCC(=O)Nc2nc(-c3ccccc3)cs2)n1 | -8.35%
86 | Cc1ccn2cc(-c3cnoc3C)nc2c1 | 6.49%
87 | Cn1c(=O)[nH]c(=O)c2c1nc(N1CCCCC1)n2CC(O)COc1ccc([N+](=O)[O-])cc1 (stereo not shown) | -69.8%
88 | CN(c1ccc(OCC(=O)NC2CCCC2)cc1)S(=O)(=O)c1cccs1 | -80.6%
89 | CCOC(=O)c1cnc(-n2nc(C)cc2C)nc1NCCc1ccccc1 | -51.6%
90 | CCc1cc(Cl)c(OC)c(C(=O)NC[C@@H]2CCCN2CC)c1O.Cl | -59.2%
91 | COc1ccc2c(c1)c1ccccc1n2C | 11%
92 | CCOCCCn1c(SCC(=O)Nc2ccc(NC(C)=O)cc2)nc2ccccc2c1=O | 7.29%
93 | Cc1ccc(CSCCNC(=O)c2cccc([N+](=O)[O-])c2)cc1 | -64.1%
94 | Cc1ccc(S(=O)(=O)N2CCC(C(=O)NCc3ccccc3CN3CCCC3)CC2)cc1C | -68.7%

— PMC4336329 (PLoS ONE, 2015)
